Test results: PubChem BioAssay (NCI)
Compounds without any hit were thinned out: in the full panel of roughly 79,000, 15% have a hit. The source made the active and inactive calls. Cut-off read from the data, not from the text of the source: active = growth inhibition above about 70%; inactive = the rest.

Tests used:
[1] = NCI Yeast Anticancer Drug Screen. Data for the mec2-1 strain (AID 157); conditions: S. cerevisiae mec2-1 strain, stronger effect = higher value
How it was run: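 Each compound was tested on mec2-1 yeast, a strain altered in DNA damage repair or cell cycle control. Growth inhibition is reported relative to vehicle.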

[2] = NCI Yeast Anticancer Drug Screen. Data for the rad14 strain (AID 159);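 note: 0% = growth of vehicle-treated control cultures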; conditions: S. cerevisiae rad14 strain growth inhibition, stronger effect = higher value
How it was run: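 Yeast cells carrying a defined DNA-repair defect were exposed to compounds, and growth inhibition was calculated relative to vehicle-treated control cultures.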

[3] = NCI Yeast Anticancer Drug Screen. Data for the sgs1 mgt1 strain (AID 161);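 note: 0% = growth of cultures given vehicle only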; conditions: S. cerevisiae sgs1 mgt1 strain, stronger effect = higher value
How it was run: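 Genetically altered yeast, compound exposure, growth inhibition relative to vehicle.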

[4] = NCI Yeast Anticancer Drug Screen. Data for the CLN2oe strain (AID 163);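 note: 0% = growth of vehicle-only control cultures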; conditions: S. cerevisiae CLN2oe strain, stronger effect = higher value
How it was run: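 First, the altered yeast strain was treated with each compound; second, its growth was measured; finally, inhibition was derived by comparison with vehicle controls.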

[5] = NCI Yeast Anticancer Drug Screen. Data for the cln2 rad14 strain (AID 165);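 note: 0% = growth equal to vehicle treated cultures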; conditions: S. cerevisiae cln2 rad14 strain, stronger effect = higher value
How it was run: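 Test compounds were added to cln2 rad14 yeast cultures; inhibition of growth was then determined by comparison with vehicle treatment.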

[6] = NCI Yeast Anticancer Drug Screen. Data for the bub3 strain (AID 167); conditions: S. cerevisiae bub3 mutant strain, stronger effect = higher value
How it was run: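 Compounds were applied to a genetically altered yeast strain carrying a cell-cycle control defect. Growth inhibition was scored against vehicle-treated controls.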

[7] = NCI Yeast Anticancer Drug Screen. Data for the wt2 strain (AID 169);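 note: 0% = growth of vehicle-treated yeast cultures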; conditions: S. cerevisiae wt2 strain growth inhibition, stronger effect = higher value
How it was run: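 The panel's yeast strains carry defined changes in DNA repair or cell cycle genes. Each strain is grown with compound, and growth loss is scored relative to vehicle.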

[8] = NCI Yeast Anticancer Drug Screen. Data for the mlh1 strain (AID 171);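 note: 0% = growth of vehicle-treated control cultures of the same strain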; conditions: S. cerevisiae mlh1 strain growth inhibition, stronger effect = higher value
How it was run: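 Inhibition values reflect reduced yeast growth in the presence of compound, referenced to vehicle controls, using a strain chosen for its alteration in DNA repair or cell cycle control.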

[9] = NCI Yeast Anticancer Drug Screen. Data for the sgs1 strain (AID 173);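 note: 0% = growth of vehicle-only control cultures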; conditions: S. cerevisiae sgs1 mutant, stronger effect = higher value
How it was run: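 Vehicle-treated cultures served as reference for growth inhibition of a yeast strain altered in DNA damage repair or cell cycle control after compound exposure.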

[10] = NCI Yeast Anticancer Drug Screen. Data for the rad18 strain (AID 177); conditions: S. cerevisiae rad18 mutant growth inhibition, stronger effect = higher value
How it was run: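 Steps: expose repair-mutant yeast to compound; measure growth; express as inhibition relative to vehicle control.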

[11] = NCI Yeast Anticancer Drug Screen. Data for the rad52 strain (AID 147);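 note: 0% = growth of vehicle-treated control cultures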; conditions: S. cerevisiae rad52 mutant growth inhibition, stronger effect = higher value
How it was run: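 Inhibition of yeast growth, referenced to vehicle controls, was the measured output for a strain with defective DNA damage repair.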

[12] = NCI Yeast Anticancer Drug Screen. Data for the wt1 strain (AID 149);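 note: 0% = growth of vehicle-treated wt1 cultures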; conditions: S. cerevisiae wt1 strain (SPY 50644) growth inhibition, stronger effect = higher value
How it was run: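 Yeast wt1 strain exposed to compounds; growth inhibition measured relative to vehicle-treated controls.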

[13] = NCI Yeast Anticancer Drug Screen. Data for the rad50EPP+ strain (AID 151);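 note: 0% = growth of vehicle-treated control cultures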; conditions: S. cerevisiae rad50 mutant strain, stronger effect = higher value
How it was run: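 Genetically defined yeast (rad50EPP+, DNA damage repair alteration) is grown with compound, and inhibition of growth is expressed relative to vehicle-treated controls.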

[14] = NCI Yeast Anticancer Drug Screen. Data for the rad50 strain (AID 155);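 note: 0% = growth of vehicle-only cultures of the same strain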; conditions: S. cerevisiae rad50 strain growth inhibition, stronger effect = higher value
How it was run: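 Yeast carrying a defined DNA repair defect were exposed to test compounds, and growth was compared with vehicle-treated controls to give percent inhibition.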

[15] = NCI Yeast Anticancer Drug Screen. Data for the mlh1 rad18 strain (AID 175); conditions: S. cerevisiae mlh1 rad18 strain growth inhibition, stronger effect = higher value
How it was run: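 Inhibition values reflect reduced growth of mutant yeast versus vehicle-treated controls following compound exposure; the mutations affect DNA damage repair.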

[16] = at 5.0 µM (retest, dose inferred, filed as 0.5)
[17] = at 50.0 µM (retest, dose inferred, filed as 5.0)

Measured: growth inhibition

C/C(=N\NC(=S)NNC(=S)N(C)c1ccccc1)c1ccccn1
inactive: [2]; at 1.2 µM -6% | [3]; [16] 0% | [4]; at 1.2 µM 17% | [4]; at 3.7 µM 13% | [5]; [16] 29% | [6]; at 1.2 µM -17% | [6]; at 3.7 µM 21% | [7]; at 1.2 µM 9% | [7]; at 3.7 µM 22% | [8]; at 1.2 µM 21% | [8]; at 3.7 µM 41% | [9]; at 1.2 µM 13% | [9]; at 3.7 µM 64% | [10]; at 1.2 µM 16% | [10]; at 3.7 µM 31%
active: [1]; at 100.0 µM 82% | [2]; at 3.7 µM 71% | [2]; at 11.0 µM 97% | [2]; at 33.0 µM 98% | [2]; at 100.0 µM 79% | [3]; [17] 98% | [3]; at 50.0 µM 88.5% | [4]; at 11.0 µM 97% | [4]; at 33.0 µM 98% | [4]; at 100.0 µM 79% | [5]; [17] 99% | [5]; at 50.0 µM 86.3% | [6]; [16] 82% | [6]; at 11.0 µM 97% | [6]; at 33.0 µM 97% | [6]; [17] 98% | [6]; at 50.0 µM 87.2% | [6]; at 100.0 µM 83% | [7]; at 11.0 µM 97% | [7]; at 33.0 µM 99% | [7]; at 100.0 µM 90% | [8]; at 11.0 µM 97% | [8]; at 33.0 µM 98% | [8]; at 100.0 µM 83% | [9]; at 11.0 µM 98% | [9]; at 33.0 µM 98% | [9]; at 100.0 µM 88% | [10]; at 11.0 µM 98% | [10]; at 33.0 µM 98% | [10]; at 100.0 µM 83%

Cc1ccc(S(=O)(=O)Nc2ccc3c(c2)C(O)c2ccccc2-3)cc1 (stereo not drawn)
active: [11]; at 33.0 µM 71% | [14]; at 50.0 µM 74.5% | [3]; at 50.0 µM 89.5% | [5]; at 50.0 µM 79.4% | [6]; at 50.0 µM 83.3% | [7]; at 33.0 µM 75% | [8]; at 33.0 µM 80% | [9]; at 33.0 µM 86% | [15]; at 50.0 µM 91% | [10]; at 33.0 µM 73%
inactive: [11]; at 1.2 µM -2% | [11]; at 3.7 µM -1% | [11]; at 11.0 µM 9% | [11]; at 100.0 µM 59% | [12]; at 1.2 µM -3% | [12]; at 3.7 µM -7% | [12]; at 11.0 µM -7% | [12]; at 33.0 µM 22% | [12]; at 100.0 µM 27% | [13]; at 1.2 µM 4% | [13]; at 3.7 µM 10% | [13]; at 11.0 µM 31% | [13]; at 33.0 µM 38% | [13]; at 100.0 µM 22% | [14]; at 1.2 µM -2% | [14]; at 3.7 µM -3% | [14]; [16] -4% | [14]; at 11.0 µM 6% | [14]; at 33.0 µM 48% | [14]; [17] 10% | [14]; at 100.0 µM 42% | [1]; at 1.2 µM -5% | [1]; at 3.7 µM -3% | [1]; [16] -9% | [1]; at 11.0 µM -5% | [1]; at 33.0 µM 21% | [1]; [17] 7% | [1]; at 50.0 µM 23.1% | [1]; at 100.0 µM 33% | [2]; at 1.2 µM -2% | [2]; at 3.7 µM -3% | [2]; at 11.0 µM 4% | [2]; at 33.0 µM 38% | [2]; at 100.0 µM 23% | [3]; [16] 0% | [3]; [17] 5% | [4]; at 1.2 µM -7% | [4]; at 3.7 µM -10% | [4]; at 11.0 µM -9% | [4]; at 33.0 µM 30% | [4]; at 100.0 µM 30% | [5]; [16] -19% | [5]; [17] 23% | [6]; at 1.2 µM 0% | [6]; at 3.7 µM 0% | [6]; [16] -3% | [6]; at 11.0 µM 2% | [6]; at 33.0 µM 20% | [6]; [17] 12% | [6]; at 100.0 µM 23% | [7]; at 1.2 µM -6% | [7]; at 3.7 µM -7% | [7]; at 11.0 µM -2% | [7]; at 100.0 µM 43% | [8]; at 1.2 µM -8% | [8]; at 3.7 µM -6% | [8]; at 11.0 µM 2% | [8]; at 100.0 µM 33% | [9]; at 1.2 µM -1% | [9]; at 3.7 µM -1% | [9]; at 11.0 µM 26% | [9]; at 100.0 µM 57% | [15]; [16] -6% | [15]; [17] 40% | [10]; at 1.2 µM -3% | [10]; at 3.7 µM -4% | [10]; at 11.0 µM -4% | [10]; at 100.0 µM 51%

CC(=O)Oc1ccc(N2C(=O)C3c4[nH]c5ccccc5c4C4CCC(C(C)(C)C)CC4C3C2=O)cc1 (stereo not drawn)
active: [11]; at 3.7 µM 87% | [11]; at 11.0 µM 96% | [11]; at 33.0 µM 96% | [11]; at 100.0 µM 90% | [12]; at 11.0 µM 98% | [12]; at 33.0 µM 95% | [12]; at 100.0 µM 95% | [14]; at 3.7 µM 91% | [14]; [16] 98% | [14]; at 11.0 µM 96% | [14]; at 33.0 µM 95% | [14]; [17] 98% | [14]; at 50.0 µM 98.5% | [14]; at 100.0 µM 92% | [1]; at 3.7 µM 71% | [1]; [16] 99% | [1]; at 11.0 µM 98% | [1]; at 33.0 µM 98% | [1]; [17] 98% | [1]; at 50.0 µM 98.5% | [1]; at 100.0 µM 95% | [2]; at 11.0 µM 97% | [2]; at 33.0 µM 97% | [2]; at 100.0 µM 95% | [3]; [16] 98% | [3]; [17] 98% | [3]; at 50.0 µM 98.5% | [4]; at 3.7 µM 92% | [4]; at 11.0 µM 98% | [4]; at 33.0 µM 97% | [4]; at 100.0 µM 97% | [5]; [16] 83% | [5]; [17] 98% | [5]; at 50.0 µM 98.6% | [6]; [16] 98% | [6]; at 11.0 µM 97% | [6]; at 33.0 µM 96% | [6]; [17] 98% | [6]; at 50.0 µM 98.5% | [6]; at 100.0 µM 94% | [7]; at 11.0 µM 98% | [7]; at 33.0 µM 98% | [7]; at 100.0 µM 96% | [8]; at 11.0 µM 98% | [8]; at 33.0 µM 97% | [8]; at 100.0 µM 94% | [9]; at 11.0 µM 97% | [9]; at 33.0 µM 97% | [9]; at 100.0 µM 94% | [10]; at 3.7 µM 82% | [10]; at 11.0 µM 96% | [10]; at 33.0 µM 95% | [10]; at 100.0 µM 93%
inactive: [11]; at 1.2 µM 7% | [12]; at 1.2 µM 15% | [12]; at 3.7 µM 64% | [13]; at 1.2 µM -23% | [13]; at 3.7 µM -26% | [13]; at 11.0 µM -26% | [13]; at 33.0 µM -6% | [13]; at 100.0 µM 6% | [14]; at 1.2 µM -14% | [1]; at 1.2 µM -4% | [2]; at 1.2 µM -15% | [2]; at 3.7 µM 18% | [4]; at 1.2 µM 16% | [6]; at 1.2 µM -28% | [6]; at 3.7 µM 64% | [7]; at 1.2 µM -4% | [7]; at 3.7 µM 25% | [8]; at 1.2 µM -15% | [8]; at 3.7 µM 36% | [9]; at 1.2 µM -7% | [9]; at 3.7 µM 52% | [10]; at 1.2 µM 13%
